Data taken from PubChem BioAssay (Tox21).
Records with an inconclusive call do not appear. Activity calls are given as the source filed them. Unless noted, the call rests on the fitted dose curve; in most records, active means well fitted curve in the direction sought with a large enough effect in the repeat runs; inconclusive means weak or mixed curves; inactive means no such curve, though single readings can be large; an effect the other way counts as inactive or inconclusive.

Columns and labels:
[1] = target: Progesterone receptor (Homo sapiens) (UniProt P06401); assay: qHTS assay to identify small molecule antagonists of the progesterone receptor (PR) signaling pathway (AID 1346795; active means well fitted inhibition curve with a large enough effect in the signal ratio in the repeat runs, not every such curve was filed as active; the % refers to the signal ratio; further: potency means the concentration at half of the fitted maximal effect)
Summary of the method: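 PR-UAS-bla HEK293T cells carrying a UAS-driven beta-lactamase reporter were plated in medium with 2% charcoal-stripped FBS and rested 6 hr at 37C. Compounds were added with 1 nM R5020 (final) for 16 hr, then FRET substrate loaded 2 hr at room temperature.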

[2] = qHTS assay to identify small molecule antagonists of the progesterone receptor (PR) signaling pathway - cell viability counter screen (AID 1346798); further: series mostly up to about 92 µM; nearly all actives have a fitted effect of over 50% in size
Summary of the method: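 PR-UAS-bla HEK293T cells in medium with 2% charcoal-stripped FBS were treated with compounds plus R5020 for 16 hr at 37C. Cell viability was then read by CellTiter-Glo luminescence after 30 min at room temperature in the same wells.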

[3] = qHTS assay to identify small molecule agonists of the progesterone receptor (PR) signaling pathway - cell viability counter screen (AID 1346799; calls by dose curve; further: nearly all actives have a fitted effect of over 45% in size)
Summary of the method: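 PR-UAS-bla HEK293T cells, 3,000 per well in medium with 2% charcoal-stripped FBS, were preincubated 6 hr at 37C, then exposed to compounds for 16 hr; viability was read as CellTiter-Glo luminescence after 30 min at room temperature.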

[4] = qHTS assay to identify small molecule antagonists of the TGF-beta/Smad signaling pathway - cell viability counter screen (AID 1346824); further: nearly all actives have a fitted effect of over 50% in size
Summary of the method: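 SBE-bla HEK 293T cells, incubated overnight, then compound plus 0.25 ng/mL TGF-beta1 (stock added) for 5 hr at 37 C. Viability was read in the same wells by CellTiter-Glo luminescence after 30 min at room temperature.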

[5] = qHTS assay to identify small molecule agonists of the TGF-beta/Smad signaling pathway - cell viability counter screen (AID 1346829); further: top concentration of the series differs between compounds; nearly all actives have a fitted effect of over 45% in size
Summary of the method: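 After overnight seating at 37 C and 5% CO2, reporter cells got compounds for 5 hr and FRET substrate for 2 hr; cell viability then came from CellTiter-Glo luminescence.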

[6] = qHTS assay to identify small molecule agonists of the TGF-beta/Smad signaling pathway (AID 1346859; active means well fitted activation curve with a large enough effect in the signal ratio in the repeat runs, not every such curve was filed as active; the % refers to the signal ratio; further: series mostly up to about 77 µM)
Summary of the method: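 HEK 293T cells stably carrying a beta-lactamase reporter driven by the Smad binding element were seeded overnight, exposed to DMSO-dissolved compounds for 5 hr at 37 C, 5% CO2, then loaded with FRET substrate for 2 hr at room temperature.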

[7] = Human pregnane X receptor (PXR) small molecule agonists, qHTS cell viability counter screen (AID 1346977); further: nearly all actives have a fitted effect of over 50% in size; further: potency means the concentration at half of the fitted maximal effect
Summary of the method: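 PXR-Luc HepG2 cells in medium with 5% charcoal-stripped FBS were pre-incubated 5hr, then exposed to compounds for 24hr at 37C. Viability was read in the same wells by CellTiter-Fluor fluorescence, reagent added after 23hr with a 1hr incubation.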

[8] = Caspase-3/7 induction in HepG2 cells by small molecules, qHTS assay (AID 1346978); further: nearly all actives have a fitted effect of over 15% in size
Summary of the method: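 Wild-type HepG2 cells, 2,000/well, settled 5 hr at 37 C and 5% CO2, then compound-treated for 17 hr; caspase-3/7 activity read by luminescent Caspase-Glo 3/7 after 30 min at room temperature.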

[9] = target: Thyrotropin-releasing hormone receptor (Homo sapiens) (UniProt P34981); assay: qHTS assay to identify small molecule agonists of the thyrotropin-releasing hormone receptor (TRHR) signaling pathway (AID 1346891; calls by dose curve; further: series mostly up to about 58 µM)
Summary of the method: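 TRHR-expressing HEK293 cells were plated 18 h at 37 °C/5% CO2, loaded with calcium dye 2 h at 37 °C, then given compound in DMSO; fluorescence was read kinetically for 3 min at 1 s intervals.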

[10] = target: Thyrotropin-releasing hormone receptor (Homo sapiens) (UniProt P34981); assay: qHTS assay to identify small molecule antagonists of the thyrotropin-releasing hormone receptor (TRHR) signaling pathway (AID 1346877; active means well fitted inhibition curve with a large enough effect in the repeat runs, not every such curve was filed as active; further: series mostly up to about 51 µM)
Summary of the method: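 In this cell-based calcium flux format, HEK293 cells expressing TRHR received test compound for 5 min before the agonist TRH (1 nM final). Dye loading lasted 2 h at 37 °C.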
On the % scale 0 is the no-effect control and ±100 the full control effect.

Chain of Thyrotropin-releasing hormone receptor (Homo sapiens) (P34981 whole entry, looked up): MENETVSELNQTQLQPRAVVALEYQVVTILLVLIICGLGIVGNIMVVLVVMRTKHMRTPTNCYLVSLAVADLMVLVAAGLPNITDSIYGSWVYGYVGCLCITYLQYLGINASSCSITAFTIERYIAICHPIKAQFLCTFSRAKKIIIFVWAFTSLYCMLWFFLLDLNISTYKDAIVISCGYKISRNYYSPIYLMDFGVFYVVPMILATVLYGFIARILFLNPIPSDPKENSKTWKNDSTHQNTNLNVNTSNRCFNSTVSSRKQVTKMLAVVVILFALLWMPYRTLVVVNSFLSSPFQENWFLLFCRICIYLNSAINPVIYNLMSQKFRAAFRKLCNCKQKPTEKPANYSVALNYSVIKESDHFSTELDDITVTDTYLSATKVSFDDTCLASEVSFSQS
Chain of Progesterone receptor (Homo sapiens) (P06401 whole entry, looked up): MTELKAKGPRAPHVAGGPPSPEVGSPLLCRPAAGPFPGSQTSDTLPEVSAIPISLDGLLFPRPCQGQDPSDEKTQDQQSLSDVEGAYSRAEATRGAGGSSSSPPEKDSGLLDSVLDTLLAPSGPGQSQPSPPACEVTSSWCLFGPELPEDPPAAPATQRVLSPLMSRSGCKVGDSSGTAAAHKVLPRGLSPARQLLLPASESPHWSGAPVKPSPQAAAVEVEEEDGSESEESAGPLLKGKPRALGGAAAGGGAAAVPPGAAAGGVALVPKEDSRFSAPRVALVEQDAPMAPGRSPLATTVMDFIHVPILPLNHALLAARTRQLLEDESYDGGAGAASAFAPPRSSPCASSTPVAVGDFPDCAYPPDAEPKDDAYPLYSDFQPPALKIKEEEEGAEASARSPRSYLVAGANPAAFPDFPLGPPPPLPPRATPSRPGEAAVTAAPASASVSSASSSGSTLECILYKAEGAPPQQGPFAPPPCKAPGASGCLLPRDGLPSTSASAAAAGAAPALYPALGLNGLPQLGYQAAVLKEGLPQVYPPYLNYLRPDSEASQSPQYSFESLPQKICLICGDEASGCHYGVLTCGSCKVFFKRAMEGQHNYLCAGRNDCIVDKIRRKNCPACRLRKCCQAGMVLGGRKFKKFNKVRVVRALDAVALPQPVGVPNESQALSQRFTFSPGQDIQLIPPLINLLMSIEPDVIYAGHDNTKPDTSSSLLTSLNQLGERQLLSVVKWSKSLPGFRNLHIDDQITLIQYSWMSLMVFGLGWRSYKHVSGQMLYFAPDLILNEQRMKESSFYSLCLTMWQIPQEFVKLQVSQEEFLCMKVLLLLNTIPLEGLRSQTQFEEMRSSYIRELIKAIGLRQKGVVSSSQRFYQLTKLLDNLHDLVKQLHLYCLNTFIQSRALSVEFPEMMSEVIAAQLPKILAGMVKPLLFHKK

CC/C=C\CCCCCO
inactive: Potency [1] | Potency [2] | Potency [3] | Potency [4] | Potency [5] | Potency [6] | Potency [7] | Potency [8]

Cc1nc2n(c(=O)c1CCN1CCC(c3noc4cc(F)ccc34)CC1)CCCC2
inactive: Potency [1] | Potency [2] | Potency [3] | Potency [4] | Potency [5] | Potency [6] | outcome [9] | Potency [7] | Potency [8]

CC1=CCC(=C(C)C)CC1
inactive: Potency [1] | Potency [2] | Potency [3] | Potency [4] | Potency [5] | Potency [6] | Potency [7] | Potency [8]

Cc1cccc(C(=O)O)c1O
inactive: Potency [1] | Potency [2] | Potency [4] | Potency [5] | Potency [6] | Potency [10] | outcome [9] | Potency [7] | Potency [8]

O=C(O)CN(CCN(CC(=O)O)CC(=O)O)CC(=O)O
inactive: activity change, negative = inhibition [1] 7.88% [at 3.27 µM] | activity change, negative = cytotoxicity [2] 3.78% [at 3.27 µM] | viability change, negative = cytotoxic [4] -0.549% [at 2.72 µM] | activity change, negative = cytotoxicity [5] 9.65% [at 2.72 µM] | activation [6] -0.839% [at 2.72 µM] | activity change, negative = cytotoxicity [7] 0.665% [at 3.27 µM] | caspase activation [8] -0.861% [at 3.27 µM]

Cc1ccc(N/N=c2\c(=O)cc/c(=N\Nc3ccc(S(=O)(=O)O)cc3)c2=O)c(C)c1
active: Potency [7] 30.6 µM
inactive: Potency [1] | Potency [2] | Potency [3] | Potency [5] | outcome [9]

Cc1c(F)c(N2CCNC(C)C2)cc2c1c(=O)c(C(=O)O)cn2C1CC1 (stereo not given)
inactive: Potency [1] | Potency [2] | Potency [3] | Potency [5] | Potency [7] | Potency [8]

O=C(O)Cc1ccc2c(c1)C(=O)c1ccccc1CO2
inactive: Potency [1] | Potency [2] | Potency [3] | Potency [5] | Potency [7]

Nc1ccc(C(=O)O)c(O)c1
inactive: Potency [1] | Potency [3] | Potency [4] | Potency [5] | Potency [6] | Potency [10] | outcome [9] | Potency [7]

CCCCCCCC
inactive: Potency [1] | Potency [3] | Potency [4] | Potency [5] | Potency [6] | Potency [10] | outcome [9] | Potency [7] | Potency [8]

C#Cc1ccc(-c2ccccc2F)cc1
inactive: Potency [1] | Potency [3] | Potency [4] | Potency [5] | Potency [6] | Potency [10] | outcome [9] | Potency [7] | Potency [8]

CC(N=C(NC#N)Nc1ccncc1)C(C)(C)C (stereo not given)
inactive: Potency [1] | Potency [3] | Potency [4] | Potency [5] | Potency [6] | Potency [10] | outcome [9] | Potency [7] | Potency [8]

COCCOc1cc2cc(C(=O)NC3CCN(C(C)C)CC3)n(CC(=O)Nc3ccc(Cl)cn3)c2cn1
active: Potency [7] 53.9 µM
inactive: Potency [1] | Potency [2] | Potency [4] | Potency [5] | Potency [10] | outcome [9] | Potency [8]

COc1cccc(OC)c1C(=O)O
inactive: Potency [1] | Potency [3] | Potency [4] | Potency [5] | Potency [6] | outcome [9] | Potency [7] | Potency [8]

CCO[C@@H]1O[C@H](C(COCc2ccccc2)OCc2ccccc2)[C@H](OCc2ccccc2)[C@H]1O (stereo not given in full)
active: Potency [1] 26.6 µM
inactive: Potency [3] | Potency [4] | Potency [5] | Potency [6] | Potency [10] | outcome [9] | Potency [8]

CC(C(=O)O)c1ccc2c(c1)[nH]c1ccc(Cl)cc12 (stereo not given)
inactive: Potency [1] | Potency [2] | Potency [4] | Potency [5] | Potency [10] | outcome [9] | Potency [7] | Potency [8]

CN1CCN(Cc2cc(-c3ccc4[nH]c(=O)oc4c3)co2)[C@@H](c2ccc(F)cc2)C1
active: Potency [1] 46.7 µM | Potency [7] 46.7 µM
inactive: Potency [2] | Potency [4] | Potency [5] | Potency [10] | outcome [9]

Cc1cc(-c2ccc(N=Nc3cc(S(=O)(=O)O)c4ccccc4c3N)c(C)c2)ccc1N=Nc1cc(S(=O)(=O)O)c2ccccc2c1N
inactive: Potency [1] | Potency [2] | Potency [4] | Potency [5] | Potency [10] | outcome [9] | Potency [8]

Cc1cc(C(C)(C)C)cc(C)c1CC1=NCCN1
inactive: Potency [1] | Potency [2] | Potency [3] | Potency [5] | Potency [8]

C=Cc1cccc(C)c1
inactive: Potency [1] | Potency [2] | Potency [3] | Potency [5] | Potency [6] | Potency [7] | Potency [8]

CCN(CC)c1ccc2c(-c3ccc(S(=O)(=O)O)cc3S(=O)(=O)[O-])c3ccc(=[N+](CC)CC)cc-3oc2c1
active: Potency [7] 5.01 µM
inactive: Potency [1] | Potency [2] | Potency [4] | Potency [6] | Potency [10] | outcome [9] | Potency [8]

OCC(F)(F)F
inactive: Potency [1] | Potency [3] | Potency [4] | Potency [5] | Potency [6] | outcome [9] | Potency [7] | Potency [8]

CC(C)(C)NSc1nc2ccccc2s1
inactive: Potency [1] | Potency [2] | Potency [3] | Potency [5] | Potency [6] | Potency [7] | Potency [8]

NC(=S)NC(N)=S
inactive: Potency [1] | Potency [3] | Potency [4] | Potency [5] | Potency [6] | outcome [9] | Potency [7] | Potency [8]

CC1(C)[C@@H](O)CC[C@]2(C)[C@H]3C(=O)C=C4[C@@H]5C[C@@](C)(C(=O)O)CC[C@]5(C)CC[C@@]4(C)[C@]3(C)CC[C@@H]12
active: Potency [1] 60.4 µM
inactive: Potency [2] | Potency [4] | Potency [5] | Potency [7]

CC(=O)c1ccc(C(C)=O)cc1
inactive: Potency [1] | Potency [3] | Potency [4] | Potency [5] | Potency [6] | Potency [10] | outcome [9] | Potency [7]

CCCCCCCCCCOC(=O)c1ccccc1C(=O)OCCCCCCCC
inactive: Potency [1] | Potency [2] | Potency [3] | Potency [5] | Potency [10] | outcome [9] | Potency [7]

Cc1nc(-c2ccc(Cl)cc2)oc1COC(C)(C)C(=O)O
inactive: Potency [1] | Potency [2] | Potency [5] | Potency [6] | outcome [9] | Potency [7] | Potency [8]

CCN1C(=O)c2ccccc2C1Nc1ccc(OCCN2CCCCC2)cc1 (stereo not given)
inactive: Potency [1] | Potency [2] | Potency [4] | Potency [5] | Potency [10] | outcome [9]
